HTT aggregate = inhibitors of mutant huntingtin aggregate formation in PC12 cells | PC12 HttQ103-GFP aggregates, Acumen cytometry, 40 h | Potency, µM (top dose mostly 46.1 µM), without a hit: at the highest dose activity change, negative = inhibition, most hits filed as inhibitors | hit rate 1.1% among 220,000; further: potency means the concentration at half of the fitted maximal effect; on the % scale 0 is the no-effect control and ±100 the full control effect; nearly all actives have a fitted effect of over 60% in size
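PC12 cells with ecdysone-inducible HTT exon1 Q103-GFP, induced by 100 nM tebufenozide, given compounds in a concentration series. GFP aggregates (1–25 um, 6 SD above background) counted in lysates by laser-scanning cytometry, 488 nm excitation.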
IMPase inh = IMPase inhibition in cells. P97697. CHO-M1 cells, IP1 accumulation, HTRF TR-FRET ratio. inhibition (IP1 accumulation), % at 46.1 µM. 120,000 tested, under 10 active; active means well fitted curve in the direction sought with a large enough effect in the signal ratio, not every such curve was filed as active; inconclusive means small, poorly fitted or top-dose-only effect, or a change in a side signal; inactive means no such curve, though single readings can be large or run the other way; the % refers to the signal ratio;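 further: cells stimulated with carbachol in lithium chloride buffer; plate controls were DMSO basal wells for no effect and reference inhibitor wells for full effect; higher means more IMPase inhibition seen as more IP1 and lower FRET ratio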
Target sequence (P97697 whole entry, looked up): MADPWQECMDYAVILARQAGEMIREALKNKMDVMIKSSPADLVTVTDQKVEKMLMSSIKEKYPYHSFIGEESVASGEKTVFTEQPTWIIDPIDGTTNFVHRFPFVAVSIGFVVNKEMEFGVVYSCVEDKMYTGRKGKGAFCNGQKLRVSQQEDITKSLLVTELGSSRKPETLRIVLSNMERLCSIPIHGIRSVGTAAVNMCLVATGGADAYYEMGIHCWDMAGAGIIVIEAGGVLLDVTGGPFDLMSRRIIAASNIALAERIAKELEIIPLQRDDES
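In this qHTS, compounds (final up to 46 uM) act on CHO-M1 cells that are then activated through the M1 receptor with carbachol, in pH 7.4 buffer containing 50 mM LiCl, for 30 min. IP1 accumulation is quantified by the IP-One immunoassay.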
HPGD inh = inhibitors of human 15-hydroxyprostaglandin dehydrogenase (HPGD) | purified HPGD, NADH fluorescence kinetic, PGE2 substrate | AID 894 | Potency, µM, without a hit: at the highest dose activity change, negative = inhibition, most hits filed as inhibitors | hit rate 4.3% among 150,000 | P15428; active means well fitted inhibition curve with a large enough effect, not every such curve was filed as active; inconclusive means small, poorly fitted or top-dose-only effect, or another doubt; inactive means no such curve, though single readings can be large or run the other way; further: potency means the concentration at half of the fitted maximal effect; on the % scale 0 is the no-effect control and ±100 the full control effect
Target sequence (P15428 whole entry, looked up): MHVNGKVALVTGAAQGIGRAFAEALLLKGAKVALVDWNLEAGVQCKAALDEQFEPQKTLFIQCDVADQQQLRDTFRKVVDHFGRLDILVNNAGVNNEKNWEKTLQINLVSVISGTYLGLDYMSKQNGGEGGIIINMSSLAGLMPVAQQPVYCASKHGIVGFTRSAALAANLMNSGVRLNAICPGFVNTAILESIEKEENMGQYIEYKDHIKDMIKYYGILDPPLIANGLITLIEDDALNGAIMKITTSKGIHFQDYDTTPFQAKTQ
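20 nM HPGD preincubated 15 min at room temperature with compound in 50 mM Tris-HCl pH 8, 0.01% Tween 20. Started with 1 mM NAD+ and 30 uM prostaglandin E2; NADH fluorescence (360/450 nm) read 5 times over 30-s intervals, last minus first.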
HTT cytoprotect = protects HTT-Q103 PC12 cells, measured by ATP; PC12 HTT-Q103 induced, cytoprotection, ATP luminescence, 40 h; hit rate 0.14% among 230,000; AID 1471; Potency, µM (highest dose often 56.4 µM), inactives show cytoprotection (ATP increase), actives largely listed as activators; further: potency means the concentration at half of the fitted maximal effect; % of control where 0% means no effect; nearly all actives have a fitted effect of over 45% in size
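Stable PC12 Q103-GFP cells in serum-supplemented, phenol red-free DMEM; induction by tebufenozide at 100 nM final; compound dose series; cell viability quantified luminescently from ATP.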
ALDH1A1 inh = blocks purified human ALDH1A1 activity. Purified ALDH1A1, NADH fluorescence, propionaldehyde substrate. Potency, µM (titrated, usually from 75.3 µM), inactives show at the top dose activity, negative = inhibition, hits mostly inhibitors. P00352. hit rate 7.3% among 220,000; active means well fitted inhibition curve with a large enough effect, not every such curve was filed as active; inconclusive means small, poorly fitted or top-dose-only effect, or another doubt; inactive means no such curve, though single readings can be large or run the other way;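 further: potency means the concentration at half of the fitted maximal effect; plate controls were no enzyme wells and a reference inhibitor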
IMPase Li cell = IMPase inhibition in cells with lithium potentiation. AID 1457. Potency, µM (doses to about 59.4 µM), for inactives: at the top dose activity, negative = IMPase inhibition, hits mostly inhibitors. hit rate 0.35% among 210,000. CHO-M1 cells, IP1 TR-FRET (IP-One), carbachol + lithium;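 further: IP1 builds up when IMPase is blocked and the TR-FRET signal falls; potency means the concentration at half of the fitted maximal effect; plate controls were basal vehicle for no effect and high inhibitor control for full effect; nearly all actives have a fitted effect of over 50% in size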
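Lithium-sensitised IP1 accumulation assay; M1-expressing CHO cells treated 30 min at 37C with compound. Competitive antibody detection by time-resolved FRET followed a 10 min room-temperature lysis step.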
An asterisk follows results filed as active; ? = inconclusive; / = no result given; [ ] = another dose, or the depositor's remark. Shown are actives, neighbours in structure and some others; about 9.4% of the full set was active somewhere. Unless noted, the call rests on the fitted dose curve; in most records, active means well fitted curve in the direction sought with a large enough effect; inconclusive means small, poorly fitted or top-dose-only effect, or another doubt; inactive means no such curve, though single readings can be large; an effect the other way counts as inactive or inconclusive.

SMILES	HTT aggregate	IMPase inh	HPGD inh	HTT cytoprotect	ALDH1A1 inh	IMPase Li cell
Cc1cccc(-n2cc(CN3CCCN(C=O)CC3)c(-c3cccc(F)c3)n2)c1	10%[9.22 µM]	/	/	-11%[10 µM]	10µM*	19%
Cc1ccc(-c2nnc(N3CCN(C(=O)CN4C(=O)c5ccccc5C4=O)CC3)c3ccccc23)cc1	/	/	/	1%[0.074 µM]	/	/
O=C(CSc1nc(O)cc(=O)n1-c1ccccc1)NC1CCCCC1	?	-7	-14%	12%	25µM*	13%[38.3 µM]
CCN1C(=O)[C@H]2[C@H]3[C@H](O)[C@H](O)C/C(=N/OCC[C@H]4C=C[C@H](OC(C)=O)[C@@H](COC(C)=O)O4)[C@@H]3CC[C@@H]2C1=O	/	/	/	1%[10 µM]	-3%[13.5 µM]	/
O=[N+]([O-])c1ccc(/C=N/NC(=S)Nc2ccccc2F)o1	12%	2	-12%	7%[1.9 µM]	?	-1%
O=C(CCNc1ccc(F)cc1)c1ccco1	-3%	-2	-2%	-9%	1.4µM*	22%[38.3 µM]
Cc1nc(N2CCN(C(=O)CCC(=O)O)CC2)c2c(C)c(C)sc2n1	-24%	-8	35µM*	-4%[10 µM]	4%	16%[38.3 µM]
CN(C)S(=O)(=O)c1cc(NC(=O)CN2CCN(c3ccc(O)cc3)CC2)ccc1Cl	-1%	/	/	-10%	13µM*	7%
COc1ccc2[nH]c3c(Cl)ncnc3c2c1	-13%	9	/	-12%[10 µM]	-1%	/
CCN(CC(=O)Nc1c(C(=O)OC)[nH]c2ccc(C)cc12)c1ccc2c(c1)OCO2	?	14	/	-40%	14µM*	/
C=C1CC[C@H](O)C/C1=C/C=C1\CCC[C@]2(C)[C@@H]([C@H](C)CC[C@@H](O)C(C)(C)O)CC[C@@H]12	-8%	/	-3%	-31%	-7%	2%
Oc1ccc(C(=S)N2CCCCCC2)cc1	25%	-2	?	-2%	?	0%[38.3 µM]
C/C(=N\NC(=O)c1cccc(Cl)c1)C1C(=O)c2ccccc2C1=O	?	/	?	-80%[10 µM]	13µM*	20%
N=c1c2c(n(Cc3ccccc3)c3c1CCC3)CCC2	8.9µM*	2	-18%	-59%	6%	14%[38.3 µM]
C=CCNC(=O)c1cc2cccc(OC)c2oc1=O	19%	/	/	/	-5%	2%
CNC1C(O)C(OC2C(NC(=O)C(O)CN)CC(N)C(OC3OC(CN)C(O)C(O)C3O)C2O)OCC1(C)O (configuration not stated)	12%	/	/	-3%	/	/
CC(OC(=O)c1cc2sccc2n1C)C(=O)NCc1cccs1 (configuration not stated)	-23%	3	?	-25%[10 µM]	8%	-1%[38.3 µM]
O=C(O)c1ccccc1C(=O)NCCc1c(C(=O)O)[nH]c2ccc(Cl)cc12	-18%[9.22 µM]	/	/	11%[10 µM]	/	/
O=C1[C@H]2CCC=C[C@H]2[C@H](c2ccccc2Br)N1Cc1ccccc1	/	/	-12%	-147%	?	31%
N#C[C@H]1CN[C@H](N)N[C@@H]1N	/	/	-4%	1%[10 µM]	5%[13.5 µM]	-22%
COC(=O)c1ccc(Cn2c(O)c(N=NC(N)=S)c3ccccc32)o1	-14%[9.22 µM]	/	/	10%[10 µM]	/	/
Clc1ccccc1OCc1nnc(-c2ccccc2Br)o1	-11%	5	20µM*	-26%	?	4%[38.3 µM]
COc1cc2c(cc1OC)C1CCC3=C([C@H](C)OC3=O)N1CC2 (some centres not stated)	/	/	?	-35%	?	18%
O=C(NCCO)c1ccc2[nH]c3c(c2c1)CCCC3	-3%	4	-11%	-27%	4%	-5%[38.3 µM]
CCOC(=O)c1c(NC(=O)/C=C\C(=O)O)sc(C)c1-c1ccccc1	?	/	/	?	?	2%
SMILES	HTT aggregate	IMPase inh	HPGD inh	HTT cytoprotect	ALDH1A1 inh	IMPase Li cell
Cc1cccc(N=N/C(=C\O)C(=O)c2cccs2)c1	-30%	/	/	-12%[10 µM]	8.9µM*	23%
CCn1c(N)c(C(=O)NCCOC)sc1=S	0%	3	?	-1%	25µM*	11%[38.3 µM]
COc1ccc(N=C2NC(=O)/C(=C\C=C\c3ccco3)S2)cc1	27%[9.22 µM]	/	/	-7%	11µM*	-4%
Cc1ccccc1-n1nnnc1SCC(C)C	3%	/	/	6%	1.1µM*	11%
Cc1noc(NS(=O)(=O)c2ccc(NC(=O)CSc3nc4c(cc3C#N)CCCC4)cc2)c1C	7%	-3	28µM*	-12%	28µM*	10%[38.3 µM]
O=C(c1ccccc1)N1CCN(c2ccc(Cl)cc2)CC1	0%[9.22 µM]	-5	-28%	-12%	14µM*	19%[38.3 µM]
COc1ccccc1NC(=O)COc1ccc(/C=N/NS(=O)(=O)c2ccc(C)cc2)cc1	8%	?	16µM*	-15%	?	14%[38.3 µM]
CO	9%	/	-4%	9%	-7%	-9%
CCOc1ccccc1NC=C1C(=O)OC(C)(C)OC1=O	-4%	4	-24%	-6%	2.2µM*	-9%[38.3 µM]
Cc1cccc(Cn2c(SCC(=O)Nc3ccccc3)nc3c2c(=O)[nH]c(=O)n3C)c1	-9%	-8	22µM*	-1%	?	28%[38.3 µM]
CCN(CC)c1nc(N)c2c(N)n(-c3ccccc3C)c(=S)c(C#N)c2c1C#N	-11%	-3	20µM*	-5%	?	13%[38.3 µM]
CCOc1ccc(OCCN2CCCCC2)cc1	3%	/	0%	12%[0.074 µM]	-6%	3%
COc1ccc(OCCSc2nnc(CC(=O)Nc3cccc(Cl)c3Cl)n2C)cc1	4%	-3	-15%	5%	?	30%[38.3 µM]
CCOC(=O)C1(CC2CCCCO2)CCN(S(=O)(=O)c2ccsc2)CC1 (configuration not stated)	7%[9.22 µM]	/	/	5%[10 µM]	?	2%
COc1ccc(-c2noc(CCC(=O)Nc3cc(OC)ccc3OC)n2)cc1	-7%[9.22 µM]	6	-14%	7%	7.1µM*	-8%[38.3 µM]

High-throughput results: PubChem BioAssay, National Center for Advancing Translational Sciences (NCATS)
